TNF necrop inh: inhibitors of TNF-alpha triggered necroptosis, primary screen, cell-based, Jurkat FADD-/-, single concentration; Jurkat FADD-/- TNF necroptosis rescue, ATP luminescence, 24 h; 0 = TNF only, 100 = no-TNF cells; activation (protection from cell death), % at 10 µM; actives 0.068% (n = 220,000); AID 463075, 2010;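 active = activation, meaning protection from cell death, of at least 50% relative to plate controls; inactive = activation below 50%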;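 note: necroptosis triggered by 40 ng/mL TNF-alpha added together with compound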
Hsp70 activator: Hsp70 transcriptional activators, primary screen, cell-based, HeLa, Hsp70 promoter luciferase, luminescence, 10 µM | activation, % at 10 µM | actives 0.04% (n = 200,000) | HeLa Hsp70 promoter luciferase reporter; scaled: vehicle 0, proteasome-inhibitor control 100%;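 active = activation above the mean across all tested compounds plus 3 SD, cutoff set per campaign, cut at about 5.5% in these data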
HSF1 activator: HSF-1 activators, primary screen, NIH3T3-HGL cells, MG132 stress, luminescence, single point. NIH3T3-HGL HSF-1 luciferase reporter, 8 h; 100% = twice DMSO control signal. activation, % at 9 µM. actives 1.7% (n = 300,000). AID 504408, 2011;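 active = mean replicate activation of at least 50% with a set share of replicates each reaching 50%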
zVAD death inh: inhibitors of zVAD-triggered necroptosis, primary screen, L929 cells; L929 zVAD necroptosis rescue, ATP luminescence, 24 h; with zVAD 60 µM; viability rescue, % at 10 µM; actives 0.38% (n = 220,000); AID 1377, 2008;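 active = activation, scaled between plate controls, above about 75%, limit read from the data; inactive = activation under that limit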
zVAD death conf: inhibitors of zVAD-triggered necroptosis in L929, confirmation, L929 cells, duplicate runs; shares compounds with zVAD death inh; L929 zVAD-induced necroptosis rescue, ATP luminescence, 24 h; activation (protection from necroptosis), % at 10 µM; actives 16% (n = 760);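 active = mean protection from necroptosis of at least 50% over duplicate tests; inactive = mean protection below 50%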
Numbers stand for hits. This is a sample that favours compounds with a hit; in the whole collection about 1.9% have one here.

How did CC1CCCN(Cc2c(O)ccc3c(=O)c(-c4nc5ccccc5s4)c(N)oc23)C1 (centres undefined) do in these assays?
TNF necrop inh: inactive; Hsp70 activator: inactive; HSF1 activator: inactive; zVAD death inh: 78; zVAD death conf: inactive

Results for COc1ccc(-c2cc(=O)c3cc(O)ccc3o2)cc1 ?
TNF necrop inh: inactive; Hsp70 activator: inactive; HSF1 activator: inactive; zVAD death inh: 75.9; zVAD death conf: inactive

What do the screens show for `O=c1c(O)c(-c2ccc3c(c2)OCO3)oc2ccccc12`?
TNF necrop inh: inactive; Hsp70 activator: inactive; HSF1 activator: inactive; zVAD death inh: 77; zVAD death conf: inactive

How did CCCS(=O)(=O)c1ccc(COC(=O)c2ccc(NC(C)=O)cc2)cc1 do in these assays?
TNF necrop inh: inactive; Hsp70 activator: inactive; HSF1 activator: inactive; zVAD death inh: 79; zVAD death conf: inactive

How did CCn1c(=O)c(-c2nc3ccccc3[nH]2)c(O)c2ccccc21 do in these assays?
TNF necrop inh: inactive; Hsp70 activator: inactive; HSF1 activator: inactive; zVAD death inh: 80; zVAD death conf: inactive

What do the screens show for `CC(=O)Nc1ccc(C(=O)OCC(=O)NC(=O)NC2CCCCC2)cc1`?
TNF necrop inh: inactive; Hsp70 activator: inactive; HSF1 activator: inactive; zVAD death inh: 80; zVAD death conf: inactive

What do the screens show for `COc1ccc(Nc2ccccc2N)cc1`?
TNF necrop inh: inactive; Hsp70 activator: inactive; HSF1 activator: inactive; zVAD death inh: 92; zVAD death conf: inactive

How did CN(CC(=O)Nc1cccc(F)c1)C(=O)c1cc(S(=O)(=O)N2CCCCC2)ccc1N1CCOCC1 do in these assays?
HSF1 activator: inactive

What do the screens show for `O=C(Nc1nccs1)c1cc2c(s1)-c1ccccc1OC2`?
TNF necrop inh: inactive; Hsp70 activator: inactive; HSF1 activator: inactive; zVAD death inh: 98.2; zVAD death conf: inactive

How did CN=C1S/C(=C\c2cn(CC(=O)OC)c3ccccc23)C(=O)N1C do in these assays?
TNF necrop inh: inactive; Hsp70 activator: inactive; HSF1 activator: inactive; zVAD death inh: 75; zVAD death conf: inactive

Results for Cc1ccc(NC(=O)c2ccc(N3CCOCC3)c([N+](=O)[O-])c2)cc1S(=O)(=O)N1CCOCC1 ?
TNF necrop inh: inactive; Hsp70 activator: inactive; HSF1 activator: inactive; zVAD death inh: 76.8; zVAD death conf: inactive

Results for Cc1c(C#N)c(NC(=O)CCl)n(Cc2ccc(F)cc2)c1C ?
TNF necrop inh: inactive; Hsp70 activator: inactive; HSF1 activator: inactive; zVAD death inh: inactive

How did COc1ccc2nc(NC(=O)CN3CCN(C)CC3)sc2c1 do in these assays?
TNF necrop inh: inactive; Hsp70 activator: inactive; HSF1 activator: inactive; zVAD death inh: 92; zVAD death conf: inactive

How did CC(=O)/C=C(\C)Nc1ccccc1O do in these assays?
TNF necrop inh: inactive; HSF1 activator: inactive; zVAD death inh: 81.2; zVAD death conf: inactive

How did O=C(NC1CC1)c1ccc2c(Cl)c3c(nc2c1)CCCC3 do in these assays?
TNF necrop inh: inactive; Hsp70 activator: inactive; HSF1 activator: inactive; zVAD death inh: inactive

What do the screens show for `S=c1[nH]c(-c2ccccc2)cn1/N=C/c1cccc2ccccc12`?
TNF necrop inh: inactive; Hsp70 activator: inactive; HSF1 activator: inactive; zVAD death inh: inactive

How did O=C(CN1C(=O)NC2(CCCC2)C1=O)N1CCc2ccccc2C1 do in these assays?
TNF necrop inh: inactive; Hsp70 activator: inactive; HSF1 activator: inactive; zVAD death inh: inactive

Results for CCC1CCCCN1S(=O)(=O)c1ccc(NC(=O)c2nc(S(C)(=O)=O)ncc2Cl)cc1 (centres undefined) ?
HSF1 activator: inactive

What do the screens show for `CC(NC(=O)c1ccco1)c1cccc2ccccc12` (centres undefined)?
TNF necrop inh: inactive; Hsp70 activator: inactive; HSF1 activator: inactive; zVAD death inh: inactive

What do the screens show for `CCOc1ccc(/C=N/Nc2ccccn2)cc1OC`?
TNF necrop inh: inactive; Hsp70 activator: inactive; HSF1 activator: inactive; zVAD death inh: 79.9; zVAD death conf: inactive

How did C=CCn1c(=O)c(CCC(=O)Nc2ccc(N3CCOCC3)cc2)nc2cc(C(F)(F)F)ccc21 do in these assays?
HSF1 activator: inactive

How did CCOC(=O)c1csc(COc2ccccc2Cl)n1 do in these assays?
TNF necrop inh: inactive; HSF1 activator: inactive; zVAD death inh: inactive

What do the screens show for `CC(C)NS(=O)(=O)c1ccc(CCC(=O)Nc2ccc3c(c2)OCO3)cc1`?
TNF necrop inh: inactive; Hsp70 activator: inactive; HSF1 activator: inactive; zVAD death inh: inactive

What do the screens show for `NC(=O)c1sc2nc(-c3cccnc3)ccc2c1N`?
TNF necrop inh: inactive; HSF1 activator: inactive; zVAD death inh: inactive

High-throughput results deposited in PubChem BioAssay by several laboratories.
